Pf Dd2 inh = blocks in vitro growth of P. falciparum Dd2 | P. falciparum Dd2 growth, SYBR Green, 72 h | Potency, µM (titrated, usually from 28.9 µM), actives largely listed as inhibitors | actives 4.3% (n = 120,000) | AID 1347417; active = well fitted inhibition curve with a large enough effect; note: nearly all actives have a fitted effect of over 65% in size
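Readout: SYBR Green fluorescence, 485 nm excitation, 535 nm emission, after ~16 h lysis at 37C. Before that, Dd2-infected red cells (2.5% hematocrit) grew 72 h with compound, 29 uM top final concentration.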
Of the large screens only hits and unclear results are named; the others gave an inactive call. The sample as a whole holds a higher share of hits than the screen did.

COc1ccc(-c2nc(C(C)C)nc3c2CN([S+](=O)([O-])c2cccs2)CC3)cc1	Pf Dd2 inh 5µM
Cc1ccccc1S(=O)(=O)Cc1ccc(C(=O)NC2CCC(C)CC2)o1 (configuration not stated)	none
Cc1cccc(OCCc2noc(C3CN(S(=O)(=O)c4ccccc4)C3)n2)c1	none
CN1C(=O)c2cccn2CC1CNC(=O)CCCc1ccccc1 (configuration not stated)	none
CCN(CC)c1ccc(-n2nc3cc(C)c(NC(=O)c4ccccc4F)cc3n2)cc1	Pf Dd2 inh 1.4µM
OC1(CNCc2nc(-c3ccncc3)n[nH]2)CNCCOC1 (configuration not stated)	none
O[C@H]1CC[C@@H](Cc2cc(CN3CCOCC3)on2)O[C@@H]1CNCc1ccccc1Cl	none
COc1ccc(-c2nn(-c3ccccc3C)cc2CN2CCN(C)C(=O)[C@@H]2C)cc1F	none
CCOc1ccc(C(=O)NC2CCCN(c3cc(-c4ccc(OC)cc4)[nH]n3)C2)cc1 (configuration not stated)	none
COCCC(=O)N[C@H]1CC[C@]2(C)CC[C@@H]3[C@H](OC(=O)[C@H]3C)[C@H]2[C@@H]1C	none
COc1ccc(-c2cc(N3CCCN(C(=O)c4ccc(N(C)C)cc4)CC3)n[nH]2)cc1	none
Cc1cccc(C(=O)NCc2nnc3cc(-c4nc(C)no4)ccn23)c1	none
C=CCN(C)C(=O)C[C@@H]1c2nc(NC(=O)COC)sc2C[C@@H]2[C@](C)(CO)[C@H](O)CC[C@]21C	none
Cc1ccccc1-c1nc2cnccn2c1NCCC(=O)N1CCCCC1	none
CN1C[C@@H](NC(=O)C2CC2)C[C@H]1c1nc(-c2ccc3ccccc3c2)no1	none
CC(=O)Nc1ccc(C2(C(=O)N(C)Cc3ccccc3)CCCCC2)cc1	none
CCc1ccccc1N(C)C(=O)Cc1c(C(=O)O)c(C)cn1C	none
COc1ccccc1-c1ccnc(N[C@H]2CO[C@H]3[C@@H]2OC[C@@H]3NS(=O)(=O)c2cccs2)n1	none
COc1cc(OC)c(Nc2ncncc2-c2nc(-c3ccccc3)no2)cc1Cl	none
COc1ccc(S(=O)(=O)NCCc2sc(-c3cccc(C)c3)nc2C)cc1	none
Cc1ccc(NC(=O)Cn2c(=O)c3ccccc3n3nncc23)cc1	none
CC(C)c1nn2c(=O)cc(COC(=O)c3ccc(NC(=O)C4CCCCC4)cc3)nc2s1	none
CSCCCN1C[C@@H](C(=O)O)C[C@H](C(=O)NCc2ccccn2)C1	none
COc1cc(OC)cc(C(=O)N2CCN(c3ncccn3)CC2C(=O)O)c1 (configuration not stated)	none
C=CCN(C)C(=O)C[C@@H]1c2nc(NC(=O)c3cccs3)sc2C[C@@H]2[C@](C)(CO)[C@H](O)CC[C@]21C	Pf Dd2 inh 11µM
CC(C)[C@]1(O)CN(C(=O)c2ccc3c(c2)CCCO3)C[C@H]1C	none
COc1cc(OC)cc(-n2c(=O)c3sccc3n(Cc3cc(=O)n4c(C)cccc4n3)c2=O)c1	none
CN1C(=O)C2(CCN(C(=O)C3CCCC3)CC2)c2ccccc21	none
CC(=O)N1CCc2c(sc3c2c(=O)n(Cc2ccccc2)c(=O)n3Cc2ccc(C)cc2)C1	none
O=C(NCCCc1ccccc1F)[C@@]12CNC[C@@H]1CN(Cc1ccccc1)C2	Pf Dd2 inh 7.9µM
FC(F)(F)c1ccc(N2C3CCC2CN(Cc2cccc(-c4cccnc4)c2)C3)cc1	Pf Dd2 inh 11µM
O=C(Nc1ccc(-c2nnc3n2CCCC3)cc1)c1cccc(Cl)c1	none
N#Cc1ccc(C(=O)NC2CCN(c3cc(-c4ccc(Cl)cc4)[nH]n3)C2)cc1 (configuration not stated)	Pf Dd2 inh 7.9µM
O=C1CC(c2ccccc2)N(C(=O)CNC(=O)Cn2c(=O)oc3ccccc32)CCCCCCN1 (configuration not stated)	Pf Dd2 inh 10µM
COc1ccc(C(=O)N2CCC(c3nc4ccccc4s3)CC2)cc1Cl	none
COc1ccc(CCNC(=O)c2ccc3c(c2)N(Cc2ccccc2F)C(=O)c2ccccc2S3(=O)=O)cc1OC	none
CCN(CC)C(=O)N1CCC2(CC1)CC(N1CCN(c3ccccn3)CC1)CCO2 (configuration not stated)	none
COC(=O)c1scc(-c2ccc(C)cc2)c1S(=O)(=O)Nc1cc(C)c(Cl)cc1OC	Pf Dd2 inh 8.9µM
O=C(NCc1ccc(OC(F)(F)F)cc1)N1CCCC(Cn2cnc3cccnc32)C1 (configuration not stated)	Pf Dd2 inh 7.1µM
CC(C)(C)C(Cn1ccnc1)NC(=O)c1cc(COc2ccc3c(c2)CCCC3)on1 (configuration not stated)	Pf Dd2 inh 8.91µM
COc1ccc(-c2ccc3nnc(CNC(=O)c4cc(Cl)ccc4F)n3n2)cc1	none
Cc1noc(-c2ccn3c(CNC(=O)c4ccccc4F)nnc3c2)n1	none
COc1cc(NC(=O)Cn2nnnc2-c2ccccc2F)cc(OC)c1OC	none
CCCNC(=O)C(NC(=O)c1ccc(OC)cc1)C1CCN(C(=O)c2ccccc2OC)CC1 (configuration not stated)	none
CC(=O)N1CCCc2cc(S(=O)(=O)N3CCC(C(=O)Nc4c(C)cccc4C)CC3)ccc21	none
COc1ccc(-c2onc(C)c2C(=O)N2CCC(Cc3ccc(F)cc3)CC2)cc1	none
COc1ccc(-n2cnc3cccnc32)cc1	none
O=C(Nc1ncc(-c2cccc(F)c2)c2c1OCC2)c1ccncc1	none
COc1ccc(N2C(=O)CCSC23C(=O)N(Cc2ccc(F)cc2)c2ccccc23)cc1 (configuration not stated)	none
CCOC(=O)N1CCC(NC(=O)c2c(C)nn(-c3ccc(C)cc3)c2-n2cccc2)CC1	none
O=C(O)c1cc2c(s1)CCN(C(=O)c1ccc(F)cc1)C2	none
COc1cccc(C(=O)N2CCCC(Cc3nc(C4CCOCC4)no3)C2)c1 (configuration not stated)	none
COc1ccc2[nH]c3c(c2c1)CCN(C)C31CCN(C(=O)c2cn(C)cn2)CC1	none
CCn1c2ccc(F)cc2c2nnc(SCCN3CCCCC3)nc21	Pf Dd2 inh 13µM
CC(=O)c1ccc(NC(=O)N2Cc3[nH]cnc3C[C@H]2c2nc(-c3ccc(F)cc3)no2)cc1	none
COc1ccc2c(c1)-c1nc(NC(=O)c3cccc(Br)c3)sc1CC2	Pf Dd2 inh 10µM
CN(CC1CCOCC1)S(=O)(=O)c1cccc(C(F)(F)F)c1	none
Cc1ncc2c(N3CC4CCC(C3)N4CC(F)(F)F)nc3ccccc3n12	Pf Dd2 inh 5µM
CC1Oc2ccc(NC(=O)C3CC3)cc2CN(Cc2cc(F)cc(F)c2)C1=O (configuration not stated)	none
CCc1ccc(CN(Cc2cn[nH]c2-c2ccc(OC)cc2)C(=O)Nc2cc(Cl)ccc2OC)cc1	Pf Dd2 inh 13µM
COCCCNC(=O)[C@H]1CN(Cc2ccccc2)C[C@H]1C(=O)O	none
CNC(=O)c1ccc(CSc2nc3cccnc3n2Cc2cccc(F)c2)cc1	none
Cc1c(Cl)cccc1NC(=O)NCC1CCOCC1	none
COc1ccc(C(=O)N2CCCn3nc(CCC(=O)NC4CC4)cc3C2)o1	none
NS(=O)(=O)c1ccc(-n2nc(C3CCOC3)nc2C2CCC2)cc1 (configuration not stated)	none
Cc1cnc(C(=O)NCCc2ncc(C)n2C2CC2)cn1	none
CCCCc1c(C)nc2c(-c3ccc(Cl)cc3)c(C)[nH]n2c1=O	none
Cc1cccc(-c2noc(-c3ccccc3OCC(=O)Nc3ccc([N+](=O)[O-])cc3)n2)c1	none
Cc1cc(C)c2nc(N3CCCC(C(=O)NCc4cccc(Br)c4)C3)sc2c1 (configuration not stated)	none

Compound activity (PubChem BioAssay)
